{"source": "PubChem BioAssay (EPA / NIEHS)", "note": "The source made the active and inactive calls. How the source made its calls: active means hit-call score of the fitted dose curve at least 0.9, where 1 is the maximum; inactive means score below 0.9."}
{"target": "Estrogen receptor (Homo sapiens) (UniProt P03372)", "sequence (P03372 whole entry, looked up)": "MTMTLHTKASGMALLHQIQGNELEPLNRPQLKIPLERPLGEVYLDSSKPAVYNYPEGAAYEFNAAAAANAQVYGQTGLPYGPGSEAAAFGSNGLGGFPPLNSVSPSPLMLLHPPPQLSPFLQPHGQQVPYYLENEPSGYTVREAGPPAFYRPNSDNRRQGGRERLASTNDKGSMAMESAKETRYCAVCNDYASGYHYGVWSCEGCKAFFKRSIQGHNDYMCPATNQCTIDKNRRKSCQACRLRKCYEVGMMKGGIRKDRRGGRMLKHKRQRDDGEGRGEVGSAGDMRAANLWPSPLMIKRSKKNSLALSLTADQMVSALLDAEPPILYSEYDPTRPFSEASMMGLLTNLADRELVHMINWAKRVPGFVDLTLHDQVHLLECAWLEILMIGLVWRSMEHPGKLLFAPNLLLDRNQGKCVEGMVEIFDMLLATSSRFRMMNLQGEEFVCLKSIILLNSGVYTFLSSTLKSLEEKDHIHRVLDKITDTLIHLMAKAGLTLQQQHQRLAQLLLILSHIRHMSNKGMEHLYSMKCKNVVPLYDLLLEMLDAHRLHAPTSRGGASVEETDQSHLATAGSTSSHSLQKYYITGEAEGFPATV", "experiment": "CCTE_Deisenroth_AIME_384WELL_LUC_Shift: CCTE's 384-well Estrogen Receptor Transactivation Assay with AIME metabolic competence data shift (ERTA luciferase; difference in metabolism positive and negative), Deisenroth Lab (AID 2284041);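 further: shift is response with S9 minus without S9 so positive means metabolism raised ER signal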", "how_it_was_run": "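Here, parent compounds undergo 2 h phase I metabolism by PB/BNF-induced rat S9 before 24 h transactivation in VM7Luc4E2 cells; the curve models S9-positive minus S9-negative response over a 10-point series.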"}
{"smiles": "CCOP(=S)(OCC)Oc1nc(Cl)n(C(C)C)n1", "outcome": "inactive"}
{"smiles": "Cc1ccc(N=CN(C)C=Nc2ccc(C)cc2C)c(C)c1", "outcome": "inactive"}
{"smiles": "N#Cc1c(Cl)cccc1Cl", "outcome": "inactive"}
{"smiles": "CCCCC(C#N)(Cn1cncn1)c1ccc(Cl)cc1", "note": "(configuration not stated)", "outcome": "inactive"}
{"smiles": "CNC(=O)N(C)c1nnc(C(C)(C)C)s1", "outcome": "inactive"}
{"smiles": "CCOc1nc(C(Cl)(Cl)Cl)ns1", "outcome": "inactive"}
{"smiles": "CCCCC(O)(Cn1cncn1)c1ccc(Cl)cc1Cl", "note": "(configuration not stated)", "outcome": "inactive"}
{"smiles": "Cc1cc(C)nc(Nc2ccccc2)n1", "outcome": "inactive"}
{"smiles": "COCc1cnc(C2=NC(C)(C(C)C)C(=O)N2)c(C(=O)O)c1", "note": "(configuration not stated)", "outcome": "inactive"}
{"smiles": "COc1ccc(-c2ccccc2)cc1NNC(=O)OC(C)C", "outcome": "inactive"}
{"smiles": "CCOc1nc(F)cc2nc(S(=O)(=O)Nc3c(Cl)cccc3Cl)nn12", "outcome": "inactive"}
{"smiles": "CC(C)Oc1cccc(NC(=O)c2ccccc2C(F)(F)F)c1", "outcome": "inactive"}
{"smiles": "O=c1n(Cl)c(=O)n(Cl)c(=O)n1Cl", "outcome": "inactive"}
{"smiles": "COC(=O)NC(=S)Nc1ccccc1NC(=S)NC(=O)OC", "outcome": "inactive"}
{"smiles": "COc1cc(OC)nc(NC(=O)NS(=O)(=O)c2ncccc2OCC(F)(F)F)n1", "outcome": "inactive"}
{"smiles": "Nc1cnn(-c2ccccc2)c(=O)c1Cl", "outcome": "inactive"}
{"smiles": "Clc1cccc(C(Cl)(Cl)Cl)n1", "outcome": "inactive"}
{"smiles": "CC(C)Nc1nc(Cl)nc(NC(C)C)n1", "outcome": "inactive"}
{"smiles": "COCC(C)N(C(=O)CCl)c1c(C)csc1C", "note": "(configuration not stated)", "outcome": "inactive"}
{"smiles": "Nc1c(Cl)c(Cl)nc(C(=O)O)c1Cl", "AC50": "5.4 µM (active)"}
{"smiles": "CC(C)N1C(=O)c2ccccc2NS1(=O)=O", "outcome": "inactive"}
{"smiles": "CCC(C)n1c(=O)[nH]c(C)c(Br)c1=O", "note": "(configuration not stated)", "outcome": "inactive"}
{"smiles": "CC(C)N1C(=O)N(c2ccccc2)CSC1=NC(C)(C)C", "outcome": "inactive"}
{"smiles": "CN=C=S", "outcome": "inactive"}
{"smiles": "CCCC(=NOCC)C1=C(O)CC(CC(C)SCC)CC1=O", "note": "(configuration not stated)", "outcome": "inactive"}
{"smiles": "CC1(C)CON(Cc2ccccc2Cl)C1=O", "AC50": "37.7 µM (active)"}
{"smiles": "COC(=O)NS(=O)(=O)c1ccc(N)cc1", "outcome": "inactive"}
